# Data from the supplement of paper PMC6555819.
# Tested on: PPARg:RXRa DBDmut IVT, anti-RXR (DBD mutation: RXRa K156A/R161A, NR concentration 270 nM, RXRa partner concentration 90 nM)
# Test: PBM binding z-score (relative to random genomic background probes); higher = stronger binding; sequences stand for … in GC…GCGATTGACAGCGTAGAATGAAGG
# Procedure, shortened: (§1)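 Binding z-scores take random background probes as their reference. They come from custom Agilent 4×180K protein-binding microarrays incubated 1 h with ligand-free nuclear receptor dimers, with antibodies against each partner (one per run) detecting binding. Scanned fluorescence was regression-normalized.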
row,Sequence,PBM binding z-score
1,CGAACGAAGGCATGAGTTGATAGCAAATGCCGAT,-0.501
2,AGTCAAAGTTCAACTAGGTAACGTAAGATATGCT,1.28
3,CCTTCCGGGTCACGAGGTTATAGCACGACGAGCG,5.56
4,CCTACTGGGCCCAGGTCATTGATCAGTCAAAGCA,-0.465
5,CTACCAAGGTGAACAAGGTAGTTGATTACTATTC,2.65
6,TCTATAAGTTGATTAGGGCAACCGAAACAGCGGA,2.11
7,CCTAGCAGGCCAATATGGGTCACTCAAGGCTTGA,3.27
8,GCTCGGAGGCCAAGGTCAGAGCTTTGTCCGTAGA,0.637
9,GCTATTAGATGAAAGGGCAACCGAATGATTCTCG,0.363
10,CCCACTGGGCCATCAGGTCATTGATATCAACGTT,3.84
11,ACAGACAGGTGATGAAGGAAACTCAGGCTATCAT,-0.00583
12,ACTAGTTGGTCAGCTGAGGTCACGCACAATTCGG,1.52
13,ATCTCTAGGTAACAAGTTCAGTTAAAGAGAGGAC,2.97
14,CGTCAAAGTTCAACTAAGGTAACGTAAAGCACGC,0.3
15,CCTAGCAGGCCAGGGCCACTCAAGCATTTCGCTT,-0.0979
16,CCTACTGGGCCATCAGGTCTTTGATATCAACGTT,4.27
17,AGTCAAAGTTCATCTAGGTAACGTCAGATATGCT,1.33
18,ACTAGCAGGCCAAGGGTCACTCATGATTAGTCCG,1.25
19,TCATATAGGTAAAGGTGAAAGTTGAACGATATGA,4
20,TGAATGAGTTTAAAGATCAGGGAACGTGGCGTCG,-0.728

row,Sequence,PBM binding z-score
1,CGTCCACGGTCAATGCTAGGTCAGTGAAAGCATT,0.573
2,CAAACTCGGTCACCGGAAGGTCAAAGTCCGCATG,4.82
3,GCGACTGGGGCAAAGCGGGTTACCATAAGGTTGG,4.18
4,AGAATGAGGTTATACGTAGATCAGGAAAGAAAGT,4.05
5,ATATGTAGGTTAGCTGGGGCCATTCAGACTAGGC,6.72
6,TCTAGCAGGCCAGAGGGTCAATCAAGAGGTACGG,0.793
7,ACTTACGGGTCAACGAGGTGATAGCACGCGTATA,3.7
8,CCTACTGGGCCACGAAAGGTCATTGTTTCAGTGA,5.79
9,ATACCAAGGTGATCGTCAGGTCGTTGATACTAAC,0.522
10,CCGCCTAGGTCAGGGCCAGTATAGGAGGAACGTT,0.73
11,ATCTCTAGGTAACGTTCAGTGAAAGATCGATAGA,3.29
12,CATACAGGGTCAGGTAGGCCAGAGTAGGGACGGC,0.321
13,CATACAGGGTCAGCTAGGCCAGAGTAGGGACGGC,1.4
14,ATAACGAGGGCAATGAGTTGATAGCACGGGTGGC,3.37
15,CTTACAGGGTCAGCTAGGCCAGAGTAGGGACGGC,2
16,TCTTGTAGATCAACAGGAGGTTACGAAAGATCGA,1.67
17,CCGCCTGGGGCAGAAAGGTTACCATACCATCCGG,-0.75
18,ATGGAAAGGTCGACGAGGTGAGTATACACCGTTT,0.338
19,TCTTGTAGATCAATAGAGGTTACGAAAGTGCGCT,1.83
20,TCTATTAGTTGAAGGGCAACTGACGAGTCCGTTT,2.25

# Tested on: PPARg:RXRa IVT, anti-PPARg (NR concentration 270 nM, RXRa partner concentration 90 nM)
# Test: as above
# Procedure, shortened: as §1
row,Sequence,PBM binding z-score
1,CGAACGAAGGCATGAGTTGATAGCAAATGCCGAT,-0.459
2,AGTCAAAGTTCAACTAGGTAACGTAAGATATGCT,4.36
3,CCTTCCGGGTCACGAGGTTATAGCACGACGAGCG,6.43
4,CCTACTGGGCCCAGGTCATTGATCAGTCAAAGCA,1.3
5,CTACCAAGGTGAACAAGGTAGTTGATTACTATTC,2.48
6,TCTATAAGTTGATTAGGGCAACCGAAACAGCGGA,1.45
7,CCTAGCAGGCCAATATGGGTCACTCAAGGCTTGA,4.11
8,GCTCGGAGGCCAAGGTCAGAGCTTTGTCCGTAGA,0.382
9,GCTATTAGATGAAAGGGCAACCGAATGATTCTCG,1.35
10,CCCACTGGGCCATCAGGTCATTGATATCAACGTT,5.07
11,ACAGACAGGTGATGAAGGAAACTCAGGCTATCAT,0.186
12,ACTAGTTGGTCAGCTGAGGTCACGCACAATTCGG,3.03
13,ATCTCTAGGTAACAAGTTCAGTTAAAGAGAGGAC,2.91
14,CGTCAAAGTTCAACTAAGGTAACGTAAAGCACGC,2.33
15,CCTAGCAGGCCAGGGCCACTCAAGCATTTCGCTT,-0.384
16,CCTACTGGGCCATCAGGTCTTTGATATCAACGTT,4.11
17,AGTCAAAGTTCATCTAGGTAACGTCAGATATGCT,4.32
18,ACTAGCAGGCCAAGGGTCACTCATGATTAGTCCG,3.63
19,TCATATAGGTAAAGGTGAAAGTTGAACGATATGA,4.73
20,TGAATGAGTTTAAAGATCAGGGAACGTGGCGTCG,-0.0345

row,Sequence,PBM binding z-score
1,CGTCCACGGTCAATGCTAGGTCAGTGAAAGCATT,1.02
2,CAAACTCGGTCACCGGAAGGTCAAAGTCCGCATG,5.21
3,GCGACTGGGGCAAAGCGGGTTACCATAAGGTTGG,3.67
4,AGAATGAGGTTATACGTAGATCAGGAAAGAAAGT,2.36
5,ATATGTAGGTTAGCTGGGGCCATTCAGACTAGGC,5.67
6,TCTAGCAGGCCAGAGGGTCAATCAAGAGGTACGG,0.929
7,ACTTACGGGTCAACGAGGTGATAGCACGCGTATA,4.4
8,CCTACTGGGCCACGAAAGGTCATTGTTTCAGTGA,6.05
9,ATACCAAGGTGATCGTCAGGTCGTTGATACTAAC,1.08
10,CCGCCTAGGTCAGGGCCAGTATAGGAGGAACGTT,1.29
11,ATCTCTAGGTAACGTTCAGTGAAAGATCGATAGA,2.87
12,CATACAGGGTCAGGTAGGCCAGAGTAGGGACGGC,2.48
13,CATACAGGGTCAGCTAGGCCAGAGTAGGGACGGC,2.5
14,ATAACGAGGGCAATGAGTTGATAGCACGGGTGGC,2.77
15,CTTACAGGGTCAGCTAGGCCAGAGTAGGGACGGC,2.59
16,TCTTGTAGATCAACAGGAGGTTACGAAAGATCGA,1.04
17,CCGCCTGGGGCAGAAAGGTTACCATACCATCCGG,-0.444
18,ATGGAAAGGTCGACGAGGTGAGTATACACCGTTT,1.89
19,TCTTGTAGATCAATAGAGGTTACGAAAGTGCGCT,1.63
20,TCTATTAGTTGAAGGGCAACTGACGAGTCCGTTT,0.905
